Pol beta inh: inhibitors of human DNA polymerase beta | hit rate 1.3% among 340,000 | Potency, µM (highest dose often 114 µM), inactives show at the highest dose activity change, negative = inhibition, most hits filed as inhibitors | AID 485314 | P06746 | Pol beta primer extension/strand displacement, fluorescence kinetic; note: % is set by controls: 0 for no effect and ±100 for the full control effect
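Values derive from four-parameter Hill fits of normalized kinetic data: reads at 0 and 10 min following addition of 50 nM substrate to 10 nM Pol beta preincubated 15 min with compound.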
FEN1 inh: blocks human flap endonuclease 1; Recombinant FEN1 flap cleavage, fluorescence, 15 min; Potency, µM (titrated, usually from 114 µM), for the others: at the highest dose activity change, negative = inhibition, hits mostly inhibitors; hit rate 0.35% among 390,000; AID 588795; note: % is set by controls: 0 for no effect and ±100 for the full control effect; nearly all actives have a fitted effect of over 65% in size
Target sequence (P39748 whole entry, looked up): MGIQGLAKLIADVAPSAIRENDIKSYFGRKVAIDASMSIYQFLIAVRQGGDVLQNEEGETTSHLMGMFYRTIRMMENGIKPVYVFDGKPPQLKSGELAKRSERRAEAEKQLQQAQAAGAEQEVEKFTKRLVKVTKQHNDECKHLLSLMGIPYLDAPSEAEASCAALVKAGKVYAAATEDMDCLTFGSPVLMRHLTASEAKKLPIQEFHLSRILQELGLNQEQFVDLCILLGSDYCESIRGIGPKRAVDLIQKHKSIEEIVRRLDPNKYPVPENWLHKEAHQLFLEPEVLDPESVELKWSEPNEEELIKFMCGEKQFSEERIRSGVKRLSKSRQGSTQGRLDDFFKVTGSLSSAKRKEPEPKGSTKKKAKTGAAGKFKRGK
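Read-out was taken twice, immediately and after 15 min, following addition of 50 nM substrate to 10 nM FEN1 that had sat with test compound for 15 min at room temperature. Curves came from a four-parameter Hill model.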
POLI inh: blocks human DNA polymerase iota activity; Pol iota fluorescent replication assay, 10 min; hit rate 1% among 390,000; Potency, µM (series often up to 115 µM), without a hit: top-dose activity, negative = inhibition, most hits filed as inhibitors; Q9UNA4
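Fluorescent replication assay read twice, at 0 min and 10 min after adding 50 nM (final) substrate. Enzyme (10 nM) and compounds were first incubated 15 min at room temperature; enzyme-free buffer wells were negative controls.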
WRN inhibitor: blocks human WRN helicase; Q14191; hit rate 0.46% among 360,000; Potency, µM (series often up to 114 µM), without a hit: at the top dose activity change, negative = inhibition, most hits filed as inhibitors; WRN helicase unwinding, fluorescent forked duplex, kinetic; note: % is set by controls: 0 for no effect and ±100 for the full control effect; nearly all actives have a fitted effect of over 55% in size
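Fluorescence dequenching readout, ex 525 nm/em 598 nm, kinetic mode: forked duplex DNA (100 nM final) with adjacent fluorophore and quencher unwound by WRN (20 nM final) with 2 mM ATP. Compound preincubation 15 min, room temperature.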
Pol eta inh-1: DNA polymerase eta (human) inhibition; recombinant Pol eta, fluorescent DNA replication assay; hit rate 1.2% among 390,000; AID 588591; Q9Y253; Potency, µM (highest dose often 114 µM), without a hit: at the top dose activity change, negative = inhibition, most hits filed as inhibitors; note: % is set by controls: 0 for no effect and ±100 for the full control effect
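Pol eta at 10 nM preincubated with compounds 15 min at room temperature; reaction started with fluorescent substrate (50 nM final) and read kinetically at 0 and 10 min.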
Pol kappa inh-1: inhibitors of human DNA polymerase kappa | Q9UBT6 | hit rate 0.53% among 400,000 | purified Pol kappa, fluorescent DNA synthesis assay, 10 min | Potency, µM (titrated, usually from 107 µM), inactives show top-dose activity, negative = inhibition, actives largely listed as inhibitors; note: % is set by controls: 0 for no effect and ±100 for the full control effect
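Enzyme at 10 nM met test compounds for 15 min at room temperature. Substrate addition (50 nM final) began the reaction, which was monitored by fluorescence at 0 and 10 min.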
Pol kappa inh-2: Pol kappa (human) inhibition, cherry-pick confirmation; hit rate 76% among 920; shares compounds with Pol eta inh-1; AID 720501; purified Pol-kappa, fluorescent strand-displacement substrate; Potency, µM, hits mostly inhibitors
Pol eta inh-2: confirmation of human DNA polymerase eta inhibitors; hit rate 64% among 2,600; shares compounds with Pol eta inh-1; Potency, µM, actives largely listed as inhibitors; Pol eta primer extension, TAMRA/BHQ fluorescence, 10 min; AID 720502
Numbers without * were called inactive; ? = inconclusive; . = no result shown; [ ] = dose if it differs, or a comment. Compounds with a hit are over-represented: about 2.4% of the library has one in this group of screens. Calls come from the whole dose curve; as a rule, active = well fitted curve in the direction sought with a large enough effect; inconclusive = small, poorly fitted or top-dose-only effect, or another doubt; inactive = no such curve, though single readings can be large; an effect the other way counts as inactive or inconclusive. Potency is the fitted concentration of half-maximal effect.

SMILES	Pol beta inh	FEN1 inh	POLI inh	WRN inhibitor	Pol eta inh-1	Pol kappa inh-1	Pol eta inh-2	others
CCC12CN3CC(CC)(CN(C1)C3c1cc(Br)ccc1OC)C2=O (stereo not drawn)	25%	-8%	13%	.	-22%	-1%	.
Cc1ccc(S(=O)(=O)N2CCOCC2)cc1NC(=O)CSc1nc2ccccc2c(=O)n1Cc1ccccc1	-10%	-9%	23%	3%	-6%	6%	.
COc1cc(/C=N/NC(=O)c2cc(-c3c(C)nn(-c4ccccc4)c3C)n[nH]2)ccc1O	?	-10%	3.2µM*	?	20µM*	?	54*
O=C(O)CC(NS(=O)(=O)c1ccc(Br)s1)c1ccccc1 (stereo not drawn)	22%	17%	36%	.	-18%	5%	.
O=c1[nH]c(SCc2ccccc2)ncc1S(=O)(=O)c1ccccc1	.	3%	15%	.	.	-16%	.
C=CCn1c(SCc2nc3sc(C(=O)O)c(C)c3c(=O)[nH]2)nnc1-c1ccc(C(C)(C)C)cc1	22µM*	45µM*	?	?	7.1µM*	35µM*	30*	Pol kappa inh-2=12*
CC(=O)c1cccc(S(=O)(=O)NCCCN2CCOCC2)c1	.	1%	45µM*	-4%[11.6 µM]	20µM*	?	76*
O=C(Nc1c(Cl)cccc1Cl)c1cccc2c1C(=O)N(C1CCCCC1)C2	-2%	9%	18%	.	-21%	-9%	.
COc1cc(/C=C2\C(=O)N(c3cccc(C(=O)O)c3)N=C2C)ccc1OCc1ccccc1	.	.	.	2.7µM*	32µM*	.	?
Nc1ccc(/C=C/c2ccnc3ccccc23)cc1[N+](=O)[O-]	.	6%	?	.	.	2%	.
COc1ccc(OC)c(/C=N/Nc2nncn2/N=C/c2cc(OC)ccc2OC)c1	?	?	?	-25%	?	-5%	30*
CCOC(=O)c1c(C)[nH]c(CCC(=O)NCc2ccc(CC)cc2)c1C	-1%	-15%	7%	.	-1%	-8%[60.1 µM]	.
Cc1ccc(C(=O)c2coc3cc([N+](=O)[O-])c(O)c([N+](=O)[O-])c23)cc1	20µM*	?	?	?	20µM*	?	.	Pol kappa inh-2=?
N=C(N)SCc1ncccc1O	-3%	-12%	50µM*	-14%	-3%	-46%	?
CC1Cc2cc(/C=C3/SC(=S)NC3=O)ccc2O1 (stereo not drawn)	3%	-13%	-5%	-15%	9%	-16%	.
c1ccc(CNc2ncnc3ccc(-c4ccc5c(c4)OCO5)cc23)cc1	.	.	.	.	.	-6%[60.1 µM]	.
Cc1c(CCOC(=O)c2ccc(N3CCOCC3)c([N+](=O)[O-])c2)sc[n+]1CC#N	?	-19%	?	-9%	50µM*	-17%	?	Pol kappa inh-2=75*

Screening results (PubChem)
